The text below walks through data of ChEMBL document CHEMBL3988442, “University of Dundee, Small-Polar-MMV Screening Library” (2021).

For some assays here: Results with a measured potency or affinity are listed apart.

For test [1], the target named is Protein translocase subunit SecA (Escherichia coli (strain K12)) (UniProt P10408). Nature of the test: Assay to Identify E. coli SecA ATPase Inhibitors. On the set-up: scale not given: direction of the effect not stated beside the values. It is filed as functional. As to conditions: 30 µM.
Chain of Protein translocase subunit SecA (Escherichia coli (strain K12)) (P10408 whole entry): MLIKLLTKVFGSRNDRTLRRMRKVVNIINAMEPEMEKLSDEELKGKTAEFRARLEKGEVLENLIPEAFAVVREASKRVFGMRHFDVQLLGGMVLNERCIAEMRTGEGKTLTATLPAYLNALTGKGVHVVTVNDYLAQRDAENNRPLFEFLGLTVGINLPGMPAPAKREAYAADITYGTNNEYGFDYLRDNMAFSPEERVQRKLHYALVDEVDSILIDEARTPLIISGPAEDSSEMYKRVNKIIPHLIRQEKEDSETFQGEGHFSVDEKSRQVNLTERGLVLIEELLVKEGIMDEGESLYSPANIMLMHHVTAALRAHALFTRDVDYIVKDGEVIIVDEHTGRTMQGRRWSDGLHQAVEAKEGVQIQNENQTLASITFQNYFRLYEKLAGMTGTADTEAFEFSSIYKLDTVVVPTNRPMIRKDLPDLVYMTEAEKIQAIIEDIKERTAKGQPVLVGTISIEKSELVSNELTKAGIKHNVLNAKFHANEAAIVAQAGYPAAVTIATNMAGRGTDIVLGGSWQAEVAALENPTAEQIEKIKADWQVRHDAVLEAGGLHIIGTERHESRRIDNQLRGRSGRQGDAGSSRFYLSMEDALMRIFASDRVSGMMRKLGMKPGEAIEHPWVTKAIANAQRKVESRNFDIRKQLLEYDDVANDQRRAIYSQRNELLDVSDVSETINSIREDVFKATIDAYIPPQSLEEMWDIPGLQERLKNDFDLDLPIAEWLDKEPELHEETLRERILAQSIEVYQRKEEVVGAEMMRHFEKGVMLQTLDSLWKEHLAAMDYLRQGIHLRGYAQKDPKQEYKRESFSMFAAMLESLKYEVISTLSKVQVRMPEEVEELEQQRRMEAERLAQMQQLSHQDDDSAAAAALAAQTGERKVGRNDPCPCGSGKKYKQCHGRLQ
For test [2], the target named is T1, Ubiquitin-activating enzyme e1, putative (Leishmania donovani (strain BPK282A1)) (UniProt E9BSI1).
T1 sequence (whole entry): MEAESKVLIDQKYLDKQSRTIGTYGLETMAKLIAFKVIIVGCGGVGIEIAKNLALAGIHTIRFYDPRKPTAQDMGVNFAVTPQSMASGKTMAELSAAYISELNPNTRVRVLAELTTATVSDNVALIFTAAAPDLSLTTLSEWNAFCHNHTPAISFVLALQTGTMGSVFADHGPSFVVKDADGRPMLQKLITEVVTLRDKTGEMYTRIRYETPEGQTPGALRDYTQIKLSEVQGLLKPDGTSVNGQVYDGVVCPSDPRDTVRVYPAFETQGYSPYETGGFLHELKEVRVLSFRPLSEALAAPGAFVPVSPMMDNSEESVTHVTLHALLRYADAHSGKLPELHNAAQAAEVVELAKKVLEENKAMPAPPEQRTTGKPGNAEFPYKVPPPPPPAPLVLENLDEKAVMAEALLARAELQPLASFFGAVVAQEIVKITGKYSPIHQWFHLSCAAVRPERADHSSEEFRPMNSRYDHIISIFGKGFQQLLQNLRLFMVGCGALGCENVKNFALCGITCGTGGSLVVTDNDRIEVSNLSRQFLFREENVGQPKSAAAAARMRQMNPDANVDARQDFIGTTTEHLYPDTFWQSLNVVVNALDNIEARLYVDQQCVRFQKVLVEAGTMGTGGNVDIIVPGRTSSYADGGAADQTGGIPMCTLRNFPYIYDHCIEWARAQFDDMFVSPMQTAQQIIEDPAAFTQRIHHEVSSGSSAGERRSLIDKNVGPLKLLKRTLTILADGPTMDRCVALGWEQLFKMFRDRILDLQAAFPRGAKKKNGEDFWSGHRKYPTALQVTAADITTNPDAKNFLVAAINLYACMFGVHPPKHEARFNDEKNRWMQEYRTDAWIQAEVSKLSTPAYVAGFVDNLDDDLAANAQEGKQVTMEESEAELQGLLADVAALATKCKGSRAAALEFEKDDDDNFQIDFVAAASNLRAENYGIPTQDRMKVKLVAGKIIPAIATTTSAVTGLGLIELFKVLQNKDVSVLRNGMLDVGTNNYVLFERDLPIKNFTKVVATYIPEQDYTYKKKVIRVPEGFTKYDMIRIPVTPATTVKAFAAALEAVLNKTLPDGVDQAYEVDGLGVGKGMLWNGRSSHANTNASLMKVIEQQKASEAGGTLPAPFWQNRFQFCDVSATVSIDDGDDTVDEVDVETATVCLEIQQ
Nature of the test: Leishmania donovani Ubiquitin Activating Enzyme (LdE1). As to conditions: 30 µM. Also noted: scale not given: direction of the effect not stated beside the values. It counts as functional.

In test [3] the target is T2, Aspartate--tRNA(Asp/Asn) ligase (Mycobacterium tuberculosis (strain ATCC 25618 / H37Rv)) (UniProt P9WFW3). Note: in the data most compounds retested in dose-response had high values.
T2 sequence (whole entry): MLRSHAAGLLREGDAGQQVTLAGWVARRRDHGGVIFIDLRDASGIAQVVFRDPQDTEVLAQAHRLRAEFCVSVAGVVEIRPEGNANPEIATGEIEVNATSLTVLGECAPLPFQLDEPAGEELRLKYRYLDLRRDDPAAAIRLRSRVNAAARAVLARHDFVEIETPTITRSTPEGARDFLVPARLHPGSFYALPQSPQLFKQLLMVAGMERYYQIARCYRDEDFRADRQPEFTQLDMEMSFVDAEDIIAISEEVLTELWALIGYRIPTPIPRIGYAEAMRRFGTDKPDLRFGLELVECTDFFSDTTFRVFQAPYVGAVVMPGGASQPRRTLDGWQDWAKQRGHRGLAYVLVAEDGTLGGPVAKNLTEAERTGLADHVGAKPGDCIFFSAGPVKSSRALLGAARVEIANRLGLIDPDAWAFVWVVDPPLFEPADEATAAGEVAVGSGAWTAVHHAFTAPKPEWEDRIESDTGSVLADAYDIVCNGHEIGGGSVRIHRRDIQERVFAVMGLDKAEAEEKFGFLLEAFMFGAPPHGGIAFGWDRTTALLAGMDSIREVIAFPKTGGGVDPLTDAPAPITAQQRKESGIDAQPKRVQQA
Nature of the test: Assay for Asp RNA synthetase-1 from Mycobacterium tuberculosis. It is filed as functional. On the set-up: scale not given: direction of the effect not stated beside the values. As to conditions: 30 µM.

The target in test [4] is AMP-activated protein kinase, AMPK (Homo sapiens) (UniProt P54646+O43741+P54619+Q9UGJ0+Q9Y478+Q13131+Q9UGI9). Nature of the test: AMP-dependent Kinase enzyme assay. An in vitro enzyme assay that detects ADP turnover that is directly proportional to AMPK activity. This uses naive AMPK that is activated during the assay with MK-8722. The settings on record: 30 µM. It is filed as functional. Also noted: scale not given: direction of the effect not stated beside the values.

The target of test [5] is Sialic acid-binding Ig-like lectin 9 (Homo sapiens) (UniProt Q9Y336). Nature of the test: Hs-Siglec9 ALPHAscreen SOP 20170721. On the set-up: scale not given: direction of the effect not stated beside the values. As to conditions: 10 µM. In general terms: Alpha assays give light when donor and acceptor beads are brought close together.
Chain of Sialic acid-binding Ig-like lectin 9 (Homo sapiens) (Q9Y336 whole entry): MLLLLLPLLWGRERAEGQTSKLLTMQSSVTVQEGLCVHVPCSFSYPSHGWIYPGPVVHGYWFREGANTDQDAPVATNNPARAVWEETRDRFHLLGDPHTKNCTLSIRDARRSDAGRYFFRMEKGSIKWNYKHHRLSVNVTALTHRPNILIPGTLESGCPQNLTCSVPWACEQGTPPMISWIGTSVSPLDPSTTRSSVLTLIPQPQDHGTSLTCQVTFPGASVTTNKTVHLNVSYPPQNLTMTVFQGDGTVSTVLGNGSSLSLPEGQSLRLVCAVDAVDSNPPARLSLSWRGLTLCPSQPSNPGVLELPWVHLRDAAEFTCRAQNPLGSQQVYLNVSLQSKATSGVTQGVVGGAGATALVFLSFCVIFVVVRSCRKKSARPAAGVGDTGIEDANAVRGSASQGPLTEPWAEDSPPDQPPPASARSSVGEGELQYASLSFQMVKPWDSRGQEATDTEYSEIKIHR
The subject of a further test is Trypanosoma cruzi. Nature of the test: Trypanosoma cruzi phosphomannomutase and mannose-1-phosphate guanylyltransferase assay. It counts as functional. Also noted: scale not given: direction of the effect not stated beside the values. As to conditions: 10 µM.
In test [6] the target is T3, Arginase-2, mitochondrial (Homo sapiens) (UniProt P78540).
T3 sequence (whole entry): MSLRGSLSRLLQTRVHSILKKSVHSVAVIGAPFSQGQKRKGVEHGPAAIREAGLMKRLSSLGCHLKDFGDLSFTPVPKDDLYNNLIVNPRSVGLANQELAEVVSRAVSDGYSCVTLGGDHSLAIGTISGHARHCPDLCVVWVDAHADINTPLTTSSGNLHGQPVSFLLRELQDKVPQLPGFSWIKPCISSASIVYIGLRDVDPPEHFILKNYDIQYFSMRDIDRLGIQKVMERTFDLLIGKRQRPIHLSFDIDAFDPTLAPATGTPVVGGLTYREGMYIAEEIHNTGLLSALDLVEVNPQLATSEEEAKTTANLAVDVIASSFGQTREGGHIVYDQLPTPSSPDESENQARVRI
Nature of the test: in vitro enzyme assay to detect the production of urea directly proportional to the activity of Arginase II. It counts as functional. On the set-up: scale not given: in the data most compounds retested in dose-response had high values.

Test [7] addresses T4, Proteasome subunit beta (Trypanosoma cruzi) (UniProt O96673).
T4 sequence (whole entry): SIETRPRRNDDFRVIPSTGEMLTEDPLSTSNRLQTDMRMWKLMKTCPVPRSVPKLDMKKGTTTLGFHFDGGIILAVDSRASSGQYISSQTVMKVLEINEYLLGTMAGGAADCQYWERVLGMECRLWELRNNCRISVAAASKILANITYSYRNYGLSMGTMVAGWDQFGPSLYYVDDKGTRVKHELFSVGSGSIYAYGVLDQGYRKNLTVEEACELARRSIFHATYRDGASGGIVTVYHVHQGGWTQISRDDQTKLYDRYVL
Nature of the test: Trypanosoma cruzi proteasome chymotrypsin-like activity (TcProtChymo) assay. The settings on record: 9.37 µM. Also noted: scale not given: in the data most compounds retested in dose-response had high values. It counts as functional.

The species entered for another test is Homo sapiens. Nature of the test: To identify inhibition of the IFN signalling (Jak-Stat) pathway via expression of an eGFP reporter gene under the control of an IFN-stimulated response element (ISRE) containing MxA promoter. Also noted: scale not given: direction of the effect not stated beside the values. As to conditions: 30 µM. It is filed as functional. A general note: In a reporter assay the amount or activity of a reporter protein is the signal.

In test [8] the target is Shiga toxin 2 (Escherichia coli O157:H7) (UniProt P09385+P09386). Nature of the test: E. coli 0.157:H7 Shiga Toxin SOP - stx2 screening assay. It counts as functional. Also noted: scale not given: direction of the effect not stated beside the values. The settings on record: 30 µM.
The target in test [9] is T5, Tyrosyl-tRNA synthetase, putative (Trypanosoma cruzi (strain CL Brener)) (UniProt Q4DSP6).
T5 sequence (whole entry): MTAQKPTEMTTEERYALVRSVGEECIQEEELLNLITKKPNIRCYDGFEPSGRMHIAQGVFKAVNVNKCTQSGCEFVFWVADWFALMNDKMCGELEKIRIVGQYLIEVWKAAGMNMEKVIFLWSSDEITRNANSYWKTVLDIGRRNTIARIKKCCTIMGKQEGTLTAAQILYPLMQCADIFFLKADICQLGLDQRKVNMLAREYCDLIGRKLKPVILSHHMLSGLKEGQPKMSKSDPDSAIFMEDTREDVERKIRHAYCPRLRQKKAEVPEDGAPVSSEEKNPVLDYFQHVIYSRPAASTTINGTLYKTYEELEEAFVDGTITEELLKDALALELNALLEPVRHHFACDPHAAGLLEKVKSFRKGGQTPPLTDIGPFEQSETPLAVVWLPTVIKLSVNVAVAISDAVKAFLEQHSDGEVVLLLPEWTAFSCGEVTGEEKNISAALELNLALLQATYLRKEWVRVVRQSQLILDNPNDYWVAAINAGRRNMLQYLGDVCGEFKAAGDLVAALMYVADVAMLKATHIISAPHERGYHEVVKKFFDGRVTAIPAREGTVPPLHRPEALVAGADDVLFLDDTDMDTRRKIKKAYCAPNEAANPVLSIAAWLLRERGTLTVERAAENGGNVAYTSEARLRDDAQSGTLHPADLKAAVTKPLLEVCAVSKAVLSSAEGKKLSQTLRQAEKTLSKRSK
Nature of the test: Trypanosoma cruzi tyrosyl tRNA synthetase (TcYRS) _High Tyrosine SOP. It is filed as functional. On the set-up: scale not given: in the data most compounds retested in dose-response had high values. As to conditions: 30 µM.

For test [10], the target named is T5, Tyrosyl-tRNA synthetase, putative (Trypanosoma cruzi (strain CL Brener)). Nature of the test: Trypanosoma cruzi tyrosyl tRNA synthetase (TcYRS) SOP. It counts as functional. On the set-up: scale not given: direction of the effect not stated beside the values. The settings on record: 30 µM.
Test [11] deals with Chromo domain-containing protein 1 (Saccharomyces cerevisiae (strain ATCC 204508 / S288c) (Baker's yeast)) (UniProt P32657). Nature of the test: ScCHD-1 Enzyme Inhibition Assay. It is filed as functional. Also noted: scale not given: in the data most compounds retested in dose-response had high values. The settings on record: 30 µM.
Chain of Chromo domain-containing protein 1 (Saccharomyces cerevisiae (strain ATCC 204508 / S288c) (Baker's yeast)) (P32657 whole entry, the tested form may be a part): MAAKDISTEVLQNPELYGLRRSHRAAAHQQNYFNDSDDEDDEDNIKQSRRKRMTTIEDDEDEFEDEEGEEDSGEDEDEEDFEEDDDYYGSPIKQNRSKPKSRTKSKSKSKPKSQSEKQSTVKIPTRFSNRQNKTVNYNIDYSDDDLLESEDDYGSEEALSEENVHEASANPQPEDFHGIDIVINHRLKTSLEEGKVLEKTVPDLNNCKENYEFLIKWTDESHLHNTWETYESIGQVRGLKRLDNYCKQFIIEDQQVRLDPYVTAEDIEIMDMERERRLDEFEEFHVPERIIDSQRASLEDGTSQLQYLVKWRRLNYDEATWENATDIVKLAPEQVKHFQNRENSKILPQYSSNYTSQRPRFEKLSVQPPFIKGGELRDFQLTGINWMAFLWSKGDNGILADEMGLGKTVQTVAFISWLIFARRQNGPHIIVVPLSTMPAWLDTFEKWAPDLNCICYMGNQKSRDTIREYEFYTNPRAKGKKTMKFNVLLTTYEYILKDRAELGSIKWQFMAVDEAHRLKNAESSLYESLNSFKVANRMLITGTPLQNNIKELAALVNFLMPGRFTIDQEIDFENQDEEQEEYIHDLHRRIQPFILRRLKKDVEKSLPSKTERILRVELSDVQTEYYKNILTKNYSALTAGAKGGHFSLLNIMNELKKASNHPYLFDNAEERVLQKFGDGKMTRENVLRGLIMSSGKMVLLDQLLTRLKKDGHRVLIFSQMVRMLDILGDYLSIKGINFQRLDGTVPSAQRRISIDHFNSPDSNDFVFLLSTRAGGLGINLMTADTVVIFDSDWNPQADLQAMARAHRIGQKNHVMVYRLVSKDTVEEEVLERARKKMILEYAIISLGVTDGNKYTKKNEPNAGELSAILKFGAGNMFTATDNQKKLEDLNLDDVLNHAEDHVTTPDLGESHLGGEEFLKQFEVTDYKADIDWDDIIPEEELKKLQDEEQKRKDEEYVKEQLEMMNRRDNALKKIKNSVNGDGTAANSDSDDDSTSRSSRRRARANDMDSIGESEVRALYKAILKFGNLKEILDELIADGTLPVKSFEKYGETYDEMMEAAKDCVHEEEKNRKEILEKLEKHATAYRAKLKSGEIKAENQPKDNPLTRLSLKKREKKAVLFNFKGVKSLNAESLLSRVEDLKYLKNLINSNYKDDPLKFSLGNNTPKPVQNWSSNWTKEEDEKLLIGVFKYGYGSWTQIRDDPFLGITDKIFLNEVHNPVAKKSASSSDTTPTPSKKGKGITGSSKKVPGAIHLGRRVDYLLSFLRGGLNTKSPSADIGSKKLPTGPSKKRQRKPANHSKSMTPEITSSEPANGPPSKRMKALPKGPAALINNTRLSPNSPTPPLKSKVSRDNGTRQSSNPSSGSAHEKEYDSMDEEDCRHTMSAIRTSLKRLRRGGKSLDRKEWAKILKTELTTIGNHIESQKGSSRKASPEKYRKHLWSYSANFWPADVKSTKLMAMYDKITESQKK
For test [12], the target named is T6, Methionyl-tRNA synthetase, putative (Leishmania donovani (strain BPK282A1)) (UniProt E9BF75).
T6 sequence (whole entry): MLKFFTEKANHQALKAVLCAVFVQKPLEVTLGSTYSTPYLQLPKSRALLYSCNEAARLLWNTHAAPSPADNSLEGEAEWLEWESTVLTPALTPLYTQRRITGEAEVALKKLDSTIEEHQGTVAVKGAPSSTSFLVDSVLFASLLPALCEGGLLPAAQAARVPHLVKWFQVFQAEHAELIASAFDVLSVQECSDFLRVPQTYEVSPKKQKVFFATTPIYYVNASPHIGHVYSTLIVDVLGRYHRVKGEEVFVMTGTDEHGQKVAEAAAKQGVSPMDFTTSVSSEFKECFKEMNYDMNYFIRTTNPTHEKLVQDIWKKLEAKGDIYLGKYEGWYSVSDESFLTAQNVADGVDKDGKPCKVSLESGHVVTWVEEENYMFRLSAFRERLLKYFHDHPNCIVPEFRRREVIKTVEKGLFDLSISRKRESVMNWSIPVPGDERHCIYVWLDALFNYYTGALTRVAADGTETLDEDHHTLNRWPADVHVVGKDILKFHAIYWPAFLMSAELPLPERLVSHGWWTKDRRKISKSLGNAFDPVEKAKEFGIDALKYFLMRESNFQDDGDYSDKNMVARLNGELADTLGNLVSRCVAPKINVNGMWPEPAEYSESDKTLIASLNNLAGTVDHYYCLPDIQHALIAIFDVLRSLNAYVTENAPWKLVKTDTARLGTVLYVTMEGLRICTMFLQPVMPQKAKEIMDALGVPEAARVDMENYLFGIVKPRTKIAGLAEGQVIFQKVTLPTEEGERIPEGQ
Nature of the test: Leishmania donovani Methionine tRNA synthetase (LdMetRS):v7. Dose response assay. It counts as functional. On the set-up: conc 80 nM, time 150 minutes.

In the case of `O=C1[C@H]2CN(Cc3ccoc3)C[C@H]2CN1Cc1ccncc1`, the Percent Effect in test [1] was -3.37%; in [2] it was 7.79%; in test [3], 3.69%; in [4] it was 2.81%; in test [5] it was 28.9%; in the test on Trypanosoma cruzi, -4.23%. Further, the Percent Effect was 4.14% in [6] (33.3 µM); 7.32% in test [7]; -1.81% in the test filed under Homo sapiens; -39.9% in test [8]; 3.23% in [9]; 8.64% in test [10]. The Percent Effect in test [11] is 10.5%.
For the compound `O=C(O)CN1CCC(F)(F)C2(CCN(c3ccccn3)C2)C1` (centres undefined), the PXC50 in [12] (MAX_EFFECT 7.981220657) and in test [12] (MAX_EFFECT 9.814814815) was less than 4 throughout.
In the case of `O=C1CSC(c2ccsc2)c2c(n(C3CCOCC3)[nH]c2=O)N1` (centres undefined), the Percent Effect in test [1] was -1.28%; in test [2] it was 14.7%; in [3], -2.38%; in test [4] it was -5.51%; in test [5] it was 3.3%; in the test on Trypanosoma cruzi, -0.589%. Further, the Percent Effect in [6] (30 µM) is 7.03%; in [6] (33.3 µM), 94.2%; in [7], 8.13%; in the test filed under Homo sapiens it was 6.12%; in test [8], -12.8%; in [9], 6.35%. Moreover, the results for the Percent Effect in [10] and in test [11] were 12.8% and -11.9%, respectively.
